The nature of assay [1]: small molecules captured by biotinylated probe aFSTL3 – biochemical, small-molecule microarray, fluorescence 635/667, stem cell growth factor project, primary screen (AID 1064).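 Note: measures binding of the biotinylated anti-FSTL3 antibody to printed compounds.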 The note with it: higher = more signal.
Assay [2] in a line: binders from COS7 lysate, DM2A8 probe, primary screen, torsin A project, cell lysate, small-molecule microarray, fluorescence 635/667 (AID 1065). The note with it: higher = more signal, COS7 lysate expressing mutant human TOR1A.
The nature of assay [3]: small molecules captured by biotinylated probe aFGF2 – biochemical, small-molecule microarray, fluorescence 635/667, stem cell growth factor project, primary screen (AID 1067).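 Note: measures binding of biotinylated aFGF2 protein to printed compounds on slides; z-score merges feature fluorescence and signal-to-noise across triplicate slides.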 To be noted: higher = more signal.
The nature of assay [4]: small molecules captured by biotinylated probe aFGF10 – biochemical, small-molecule microarray, fluorescence 635/667, stem cell growth factor project, primary screen (AID 1071).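 Note: score merges 667 nm spot intensity and signal to noise from triplicate slides.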 The note with it: higher = more signal.
The target of assay [5] is Neurogenic locus notch homolog protein 2 (Homo sapiens) (UniProt Q04721). In words: small molecules binding Notch2 protein – biochemical, small-molecule microarray, 635 nm fluorescence, stem cell growth factors, primary screen (AID 1073). The note with it: higher = more signal.
The target in assay [6] is Pro-neuregulin-1, membrane-bound isoform (Homo sapiens) (UniProt Q02297). In words: small molecules binding neuregulin-1 protein – biochemical, small-molecule microarray, fluorescence 635/667, psychiatric disease protein project, primary screen (AID 1075).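 Note: score combines 667 nm spot fluorescence with signal to noise.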 The note with it: NRG1 binding, 635 nm fluorescence, higher = more signal.
Assay [7] deals with Neuregulin-1 EGF-like domain. In words: small molecules binding NRG1 EGF domain – biochemical, small-molecule microarray, 635 nm fluorescence, primary screen (AID 1081).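 Note: binding of the protein to compounds printed on small-molecule microarray slides.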 The note with it: higher = more signal.
A short description of assay [8]: FRG1 expression reporter modulators in myotubes – cell-based, C2C12 myotubes, firefly/Renilla luciferase, luminescence, FRG1 inhibition for FSHD, primary screen (AID 1084). The note with it: FRG1 promoter luciferase, higher = more signal, called active from +8 up or from −8 down.
Assay [9] can be described thus: small molecules captured by biotinylated probe aFST – biochemical, small-molecule microarray, fluorescence 635/667, stem cell growth factor project, primary screen (AID 1086).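 Note: score merges 667 nm fluorescence with signal-to-noise of each printed compound spot.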 The note with it: higher = more signal.
The nature of assay [10]: binders of probe aHhip on microarray, primary screen, stem cell growth factor project, biochemical, small-molecule microarray, fluorescence 635/667 (AID 1087).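 Note: score merges spot fluorescence at 667nm with spot signal to noise ratio.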 To be noted: higher = more signal.
Assay [11] deals with PRMT1 (protein arginine N-methyltransferase 1). In words: small molecules binding arginine methyltransferase PRMT1 – biochemical, small-molecule microarray, 635 nm fluorescence, primary screen (AID 1088).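 Note: binding of Prmt1 protein to compounds spotted on small-molecule microarray slides.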 The note with it: higher = more signal.
Assay [12] is described as follows: growth effects on S. cerevisiae YJM789 – YJM789 clinical isolate, OD600, 24 h, basal, primary screen (AID 1089).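 Note: growth of clinical yeast isolate S. cerevisiae YJM 789 seeded 1000 cells per well; test concentration not given here.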 The note with it: higher = more signal, called active from +8 up or from −8 down.
Assay [13] is described as follows: S. pombe growth modifiers, basal conditions – strain 972, OD600, 24 h, no modulator, primary screen (AID 1090).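 Note: basal condition with compound alone and no growth modifier present; test concentration not given here.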 The note with it: S. pombe 972 growth, higher = more signal, called active from +8 up or from −8 down.
A short description of assay [14]: budding yeast growth modifiers under rapamycin – strain BY4716, OD600, 96 h, primary screen (AID 1091). Note: test concentration not given here. To be noted: S. cerevisiae BY4716 + rapamycin, higher = more signal, called active from +8 up or from −8 down.
Assay [15] deals with Torsin-1A-interacting protein 2 (Homo sapiens) (UniProt Q8NFQ8). Kind of assay: small molecules binding lysate-expressed LULL1 – cell lysate, human LULL1 lysate, 635/667 nm fluorescence, primary screen (AID 1092).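 Note: probe is lysate of COS7 cells overexpressing human LULL1; score merges per-feature 667 nm fluorescence with signal-to-noise.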 The note with it: small-molecule microarray, hLULL1 lysate binding, 635 nm fluorescence; higher = more signal.
Assay [16] is described as follows: optical density change of DRC41 E. coli – strain DRC41, OD650, 24 h, E. coli filamentation project, primary screen (AID 1093).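 Note: MC1000 strain lacking acrAB efflux and sulA so SOS filamentation is blocked; test concentration not given here.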 To be noted: E. coli DRC41 growth, higher = more signal, called active from +8 up or from −8 down.
Assay [17] in a line: probe aLefty2 binding to arrayed compounds – biochemical, biotinylated probe, 635/667 nm fluorescence, primary screen (AID 1094).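 Note: score merges spot fluorescence near 667 nm with spot signal-to-noise ratio.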 To be noted: small-molecule microarray, higher = more signal.
The subject of assay [18] is Noggin (protein binding on small-molecule microarray). Kind of assay: small molecules binding Noggin protein – biochemical, 635/667 nm fluorescence, primary screen (AID 1095).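 Note: score merges 667 nm feature fluorescence with signal to noise over triplicate slides.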 The note with it: 635 nm fluorescence, higher = more signal.
The target of assay [19] is Neurogenic locus notch homolog protein 3 (Homo sapiens) (UniProt Q9UM47). Kind of assay: small molecules binding NOTCH3 protein – biochemical, 635/667 nm fluorescence, primary screen (AID 1096). To be noted: small-molecule microarray, 635 nm fluorescence, higher = more signal.
The nature of assay [20]: probe aEGFR binding to arrayed compounds – biochemical, biotinylated probe, 635/667 nm fluorescence, primary screen (AID 1097).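 Note: probe is a biotinylated anti-EGFR antibody binding compounds printed on slides; score combines fluorescence near 667 nm and signal to noise of each spot.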 The note with it: small-molecule microarray, higher = more signal.

Structures are written as SMILES. Active and inactive are the calls of the source.

Sequence of Pro-neuregulin-1, membrane-bound isoform (Homo sapiens) (Q02297 whole entry, looked up, the tested form may be a part, canonical isoform): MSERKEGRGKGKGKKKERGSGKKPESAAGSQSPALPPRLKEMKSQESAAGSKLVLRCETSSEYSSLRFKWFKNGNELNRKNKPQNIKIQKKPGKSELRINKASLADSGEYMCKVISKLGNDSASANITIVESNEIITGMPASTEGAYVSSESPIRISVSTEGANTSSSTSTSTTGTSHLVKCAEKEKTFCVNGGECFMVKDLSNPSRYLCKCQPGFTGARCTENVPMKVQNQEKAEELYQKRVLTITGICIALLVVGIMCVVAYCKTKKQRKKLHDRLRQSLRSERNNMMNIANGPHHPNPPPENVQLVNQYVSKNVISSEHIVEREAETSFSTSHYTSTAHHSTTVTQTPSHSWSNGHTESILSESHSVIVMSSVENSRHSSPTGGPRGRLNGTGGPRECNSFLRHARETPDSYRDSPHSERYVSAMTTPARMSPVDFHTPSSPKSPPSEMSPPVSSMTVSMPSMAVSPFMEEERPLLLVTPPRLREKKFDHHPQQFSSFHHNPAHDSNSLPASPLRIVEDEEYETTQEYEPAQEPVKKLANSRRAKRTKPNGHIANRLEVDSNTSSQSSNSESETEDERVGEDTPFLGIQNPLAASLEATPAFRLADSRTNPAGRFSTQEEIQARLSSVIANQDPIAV
Sequence of Torsin-1A-interacting protein 2 (Homo sapiens) (Q8NFQ8 whole entry, looked up): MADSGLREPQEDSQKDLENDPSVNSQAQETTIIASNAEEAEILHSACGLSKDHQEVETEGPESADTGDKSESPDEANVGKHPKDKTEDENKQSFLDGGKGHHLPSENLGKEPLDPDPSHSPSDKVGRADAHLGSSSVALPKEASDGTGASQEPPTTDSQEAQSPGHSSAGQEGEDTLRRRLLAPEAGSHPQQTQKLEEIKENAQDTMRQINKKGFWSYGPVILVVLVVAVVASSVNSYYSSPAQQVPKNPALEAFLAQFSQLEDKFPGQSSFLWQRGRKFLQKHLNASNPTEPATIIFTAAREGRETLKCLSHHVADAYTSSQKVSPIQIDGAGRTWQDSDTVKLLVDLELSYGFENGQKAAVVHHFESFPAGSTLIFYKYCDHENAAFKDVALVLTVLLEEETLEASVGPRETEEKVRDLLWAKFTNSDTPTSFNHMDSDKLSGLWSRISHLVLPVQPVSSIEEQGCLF
Sequence of Neurogenic locus notch homolog protein 2 (Homo sapiens) (Q04721 whole entry, looked up, canonical isoform): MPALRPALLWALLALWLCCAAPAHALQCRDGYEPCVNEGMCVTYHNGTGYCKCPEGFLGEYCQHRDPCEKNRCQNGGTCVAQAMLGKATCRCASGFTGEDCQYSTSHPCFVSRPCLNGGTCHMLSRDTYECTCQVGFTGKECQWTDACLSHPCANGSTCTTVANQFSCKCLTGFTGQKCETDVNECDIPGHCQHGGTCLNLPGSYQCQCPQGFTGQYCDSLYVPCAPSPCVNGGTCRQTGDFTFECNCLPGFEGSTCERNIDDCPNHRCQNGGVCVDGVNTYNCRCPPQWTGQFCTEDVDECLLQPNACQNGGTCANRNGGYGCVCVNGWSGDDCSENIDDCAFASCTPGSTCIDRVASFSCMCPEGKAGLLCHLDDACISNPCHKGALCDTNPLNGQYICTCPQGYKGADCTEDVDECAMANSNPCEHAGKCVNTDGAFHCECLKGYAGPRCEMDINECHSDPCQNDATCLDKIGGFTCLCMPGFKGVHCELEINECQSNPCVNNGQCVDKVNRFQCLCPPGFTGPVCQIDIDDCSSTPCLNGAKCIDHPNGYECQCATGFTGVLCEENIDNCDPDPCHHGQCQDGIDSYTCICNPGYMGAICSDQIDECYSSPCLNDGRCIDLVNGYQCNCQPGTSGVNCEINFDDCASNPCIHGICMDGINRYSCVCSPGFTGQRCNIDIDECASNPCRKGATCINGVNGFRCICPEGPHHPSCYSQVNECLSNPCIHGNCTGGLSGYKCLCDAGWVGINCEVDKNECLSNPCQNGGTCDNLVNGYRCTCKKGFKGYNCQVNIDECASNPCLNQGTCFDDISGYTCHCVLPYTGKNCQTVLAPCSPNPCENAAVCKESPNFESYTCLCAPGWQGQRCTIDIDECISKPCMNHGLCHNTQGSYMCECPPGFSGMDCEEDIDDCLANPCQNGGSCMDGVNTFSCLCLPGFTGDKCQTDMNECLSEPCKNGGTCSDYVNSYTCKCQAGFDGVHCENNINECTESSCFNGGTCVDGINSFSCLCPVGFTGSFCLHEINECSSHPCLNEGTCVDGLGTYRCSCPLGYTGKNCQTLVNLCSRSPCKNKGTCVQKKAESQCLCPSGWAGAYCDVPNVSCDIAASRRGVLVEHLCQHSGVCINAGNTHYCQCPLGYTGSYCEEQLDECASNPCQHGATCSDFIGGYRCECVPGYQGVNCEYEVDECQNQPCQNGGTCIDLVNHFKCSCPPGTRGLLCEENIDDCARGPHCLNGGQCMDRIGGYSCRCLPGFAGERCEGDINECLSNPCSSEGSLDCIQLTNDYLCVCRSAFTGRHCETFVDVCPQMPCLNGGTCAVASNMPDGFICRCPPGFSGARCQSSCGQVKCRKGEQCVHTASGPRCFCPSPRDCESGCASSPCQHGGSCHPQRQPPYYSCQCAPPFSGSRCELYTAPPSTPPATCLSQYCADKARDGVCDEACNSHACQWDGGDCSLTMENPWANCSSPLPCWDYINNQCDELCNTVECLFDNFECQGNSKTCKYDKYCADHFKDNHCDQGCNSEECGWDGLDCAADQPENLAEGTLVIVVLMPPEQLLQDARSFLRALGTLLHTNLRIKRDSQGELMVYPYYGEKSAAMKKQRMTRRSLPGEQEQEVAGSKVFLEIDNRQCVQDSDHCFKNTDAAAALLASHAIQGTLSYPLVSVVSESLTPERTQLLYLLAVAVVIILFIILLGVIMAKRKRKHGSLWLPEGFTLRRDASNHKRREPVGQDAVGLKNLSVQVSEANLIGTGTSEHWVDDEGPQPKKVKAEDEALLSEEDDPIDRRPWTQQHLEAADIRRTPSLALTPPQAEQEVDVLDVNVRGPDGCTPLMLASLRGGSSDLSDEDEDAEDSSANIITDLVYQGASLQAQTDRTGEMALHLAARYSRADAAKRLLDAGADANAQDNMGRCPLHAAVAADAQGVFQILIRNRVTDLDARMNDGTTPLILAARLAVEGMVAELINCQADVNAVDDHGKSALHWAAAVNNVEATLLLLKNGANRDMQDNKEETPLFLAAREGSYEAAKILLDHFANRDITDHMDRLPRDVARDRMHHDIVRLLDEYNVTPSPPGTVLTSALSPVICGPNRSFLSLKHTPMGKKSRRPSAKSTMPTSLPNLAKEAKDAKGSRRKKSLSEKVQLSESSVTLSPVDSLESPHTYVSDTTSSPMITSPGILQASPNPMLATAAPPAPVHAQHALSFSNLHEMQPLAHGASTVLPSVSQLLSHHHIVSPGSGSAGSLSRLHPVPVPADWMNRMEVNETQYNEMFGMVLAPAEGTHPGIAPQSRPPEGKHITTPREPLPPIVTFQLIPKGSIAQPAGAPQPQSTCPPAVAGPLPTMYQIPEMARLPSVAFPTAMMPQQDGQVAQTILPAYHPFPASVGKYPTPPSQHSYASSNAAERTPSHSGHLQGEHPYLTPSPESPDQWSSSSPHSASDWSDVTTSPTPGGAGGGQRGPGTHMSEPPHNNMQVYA

Consider `COC(=O)c1c2oc(c1C(=O)OC)C(=O)N1CCC[C@H]1Cn1nncc1CN(Cc1ccccc1)C(=O)N[C@H](CO)CC2`, for which the composite z-score in assay [1] was 1.31; in assay [2], 0.0712; in assay [3] it was -0.0597; in assay [4] it was 0.627; in assay [5], 0.201; in [6], 0.655. Besides, the composite z-score was 0.803 in [7]; -0.152 in assay [9]; -0.353 in assay [10]; 0.97 in assay [11]; 0.983 in assay [15]; -0.116 in [17]. Further, the composite z-score in [18] was found to be 0.743; in [19], 0.2; in assay [20] it was 0.471. In addition, the z-score was -0.606 (inactive) in assay [8]; 0.955 (inactive) in assay [12]; -0.086 (inactive) in [13]; 0.613 (inactive) in [14]; 1.24 (inactive) in assay [16].
On to `CCc1cccc(NC(=O)O[C@H]2[C@H](OC(=O)Nc3ccccc3)[C@H](OC(=O)Nc3ccccc3)[C@@H](OC)O[C@@H]2CO)c1`, for which the composite z-score in assay [1] was -0.0949; in [2] it was 0.0776; in assay [3], 0.0457; in assay [4], 1.2; in assay [5], 1.19; in [6] it was 1.7. In addition, the composite z-score in assay [7] is 1.25; in assay [9], 0.766; in assay [10], -0.201; in [11], 1.5; in assay [15] it was 3.48; in assay [17] it was 0.0166. For the same compound, the composite z-score in assay [18] is 0.349; in assay [19], 1.08; in assay [20], -0.0968. Further, the z-score in [8] is 2.16 (inactive); in assay [12], 1.22 (inactive); in assay [13] it was 1.72 (inactive); in assay [14] it was 8.61 (active); in assay [16] it was -0.728 (inactive).
Turning to `CN(C)C(=O)[C@@]1(CCC(=O)OC(C)(C)C)N=C(c2ccc(OCCCO)cc2)O[C@H]1c1ccccc1CN=[N+]=[N-]`, the composite z-score is -0.0162 in [1]; 1.01 in [2]; 0.0408 in assay [3]; 0.39 in assay [4]; 1.06 in assay [5]; 1.92 in assay [6]. Also, the composite z-score in [7] was found to be 1.28; in assay [9], 0.717; in assay [10], 0.0373; in [11], 1.51; in assay [15], 3.83; in [17] it was 0.047. For the same compound, the composite z-score in assay [18] is 0.968; in assay [19] it was 0.599; in [20] it was -0.0238. For the same compound, the z-score was -0.119 (inactive) in assay [8]; -0.142 (inactive) in assay [12]; 0.245 (inactive) in assay [13]; -1.11 (inactive) in assay [14]; 0.488 (inactive) in assay [16].
For `COc1ccc([Si](C)(C)[C@H]2[C@H](CC(=O)N3CCC[C@H]3CO)O[C@@]3(C(=O)N(Cc4ccc(N5CCC5=O)cc4)c4ccccc43)[C@@H]2C)cc1`, the composite z-score was -0.589 in [1]; 0.429 in [2]; -0.0276 in assay [3]; 0.299 in assay [4]; 0.549 in [5]; 0.454 in assay [6]. Moreover, the composite z-score is 1.1 in assay [7]; 0.485 in assay [9]; -0.215 in [10]; 1.54 in assay [11]; 2.42 in assay [15]; -0.197 in [17]. The results for the composite z-score in assay [18], in [19] and in [20] were 1.65, 1.07 and -0.0578, respectively. The z-score in assay [8] is -4.59 (inactive); in assay [12] it was -0.647 (inactive); in assay [13], -1.59 (inactive); in assay [14], -1.31 (inactive); in [16] it was 0.13 (inactive).
For the compound `O=C1C2C=CC(C(O)C=Cc3ccc([N+](=O)[O-])cc3)N(Nc3ccccc3)C2C(=O)N1c1ccccc1` (stereo not given), the composite z-score in [1] was -0.134; in [2] it was -0.0552; in assay [3], 0.183; in assay [4], 0.995; in assay [5], 1.59; in [6], 1.7. For the same compound, the composite z-score was 0.967 in assay [7]; 1.22 in assay [9]; -0.0237 in [10]; 1.33 in assay [11]; 2.78 in assay [15]; 0.349 in [17]. Further, the composite z-score in assay [18] is 0.505; in assay [19], 1.04; in [20], -0.0238. For the same compound, the z-score in assay [8] is -0.028 (inactive); in assay [12], 0.431 (inactive); in assay [13] it was 0.102 (inactive); in assay [14], -0.19 (inactive); in assay [16], -0.608 (inactive).
